Compounds with a hit are over-represented: about 21% of the library has one in this group of screens.
Pf growth 96h: Primary qHTS for delayed death inhibitors of the malarial parasite plastid, 96 hour incubation. P. falciparum luciferase reporter growth, 96 h. Potency, µM (top dose mostly 28.7 µM), for inactives: at the highest dose activity change, negative = inhibition, hits mostly inhibitors. 6.9% of 320,000 active. AID 504834, 2011; note: potency is the fitted concentration of half-maximal effect; % is set by controls: 0 for no effect and ±100 for the full control effect
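P. falciparum expressing integrated firefly luciferase, in erythrocytes at 2% hematocrit, 0.05% parasitemia, incubated with compounds 96 h at 37 C, 5% CO2. Growth inhibition read as loss of luminescence; two-generation exposure targets delayed-death apicoplast inhibitors.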
NS1 inh: qHTS Assay for Inhibitors of Influenza NS1 Protein Function. AID 2326, 2010. Potency, µM (doses to about 46.1 µM), for inactives: top-dose activity, positive = more growth. 0.4% of 270,000 active; calls by dose curve; note: potency is the fitted concentration of half-maximal effect; actives are rising curves; nearly all actives have a fitted effect of over 50% in size
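Recovery from NS1-induced slow growth read by OD600 in budding yeast switched to galactose assay medium (pH 6.0, -URA) at 1:100 dilution. Compound 23 nl per well; the matching strain lacking NS1 serves as control.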
CHX counter: Cycloheximide Counterscreen for Small Molecule Inhibitors of Shiga Toxin; cell reporter, cycloheximide protein synthesis inhibition counterscreen; max response, %; 12% of 300,000 active; AID 2314, 2010; in the data active = max response mostly above about 13%, no sharp cut-off; inactive = mostly below about 14%; note: read at 38.3 µM for the half of the compounds with a filed dose; 0% is about no effect
Pf growth 48h: Primary qHTS for delayed death inhibitors of the malarial parasite plastid, 48 hour incubation; Potency, µM (series often up to 28.7 µM), for inactives: at the top dose activity change, negative = inhibition, hits mostly inhibitors; AID 504832, 2011; P. falciparum luciferase growth in erythrocytes, 48 h; 5.9% of 310,000 active; note: potency is the fitted concentration of half-maximal effect; % is set by controls: 0 for no effect and ±100 for the full control effect
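A one-generation exposure of luciferase-tagged malaria parasites in RPMI 1640/Albumax erythrocyte culture, 37 C and 5% CO2. Inhibition is inferred from decreased luminescence after adding detection reagent.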
Shiga toxin inh: A qHTS for Small Molecule Inhibitors of Shiga Toxin; Vero cells, Shiga toxin protein synthesis inhibition reporter; inhibition, % at 38.7 µM; AID 2315, 2010; 9.2% of 290,000 active; in the data active = inhibition mostly above about 28%, no sharp cut-off; inactive = mostly below about 43%; note: 0% is about no effect
FBPA Giardia inh: qHTS Assay for Inhibitors of Fructose-1,6-bisphosphate Aldolase from Giardia Lamblia; 0.71% of 290,000 active; purified Giardia FBPA; Potency, µM (doses to about 59.6 µM), without a hit: at the highest dose activity, negative = inhibition, usual class: inhibitors; A8B2U2; note: potency is the fitted concentration of half-maximal effect; % is set by controls: 0 for no effect and ±100 for the full control effect; nearly all actives have a fitted effect of over 55% in size
Target sequence (A8B2U2 whole entry, looked up): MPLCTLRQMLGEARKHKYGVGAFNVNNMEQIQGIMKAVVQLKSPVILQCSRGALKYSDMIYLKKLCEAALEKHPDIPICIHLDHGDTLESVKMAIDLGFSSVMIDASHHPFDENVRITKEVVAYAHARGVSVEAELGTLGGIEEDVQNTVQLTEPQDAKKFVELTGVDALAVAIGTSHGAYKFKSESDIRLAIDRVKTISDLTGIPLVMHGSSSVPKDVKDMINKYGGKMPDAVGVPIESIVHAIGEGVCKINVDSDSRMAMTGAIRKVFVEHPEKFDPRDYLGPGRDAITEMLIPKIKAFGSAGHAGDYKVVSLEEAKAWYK
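40 nM FBPA preincubated 10 min at RT with compound (up to 57.5 uM final), then substrate plus GAPDH/TPI/NAD/arsenate coupling and diaphorase/resazurin added. Fluorescence read after 20 min at RT, 525/598 nm.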
The depositor's hits bear a star; ? = inconclusive; . = no result given; + = active, no number; [ ] = remark or other dose. Unless noted, calls come from the whole dose curve; as a rule, active = well fitted curve in the direction sought with a large enough effect; inconclusive = small, poorly fitted or top-dose-only effect, or another doubt; inactive = no such curve, though single readings can be large; an effect the other way counts as inactive or inconclusive.

SMILES	Pf growth 96h	NS1 inh	CHX counter	Pf growth 48h	Shiga toxin inh	FBPA Giardia inh
Nc1sccc1C(=O)c1ccc(Cl)cc1	?	-19%	24*	142%	24	-16%
CCN(CC)S(=O)(=O)c1ccc(N2CCOCC2)c(NC(=O)c2cc(-c3ccccn3)nc3ccccc23)c1	8.3µM*	.	-1	1.9µM*	-12	-9%
Cc1ccc(C(C(=O)NC2CCCCC2)N(C(=O)Cc2c[nH]c3ccccc23)c2ccccc2C)o1 (stereo not drawn)	12%	24%	-1	?	-14	3%
N/C(=N\OC(=O)N1CCOCC1)c1ccccc1	8.3µM*	13%	23*	6.6µM*	32	6%
CN(C)S(=O)(=O)c1cccc(NC(=O)CN2C(=O)NC3(CCc4ccccc4C3)C2=O)c1 (stereo not drawn)	-1%	8%	1	-20%	-4	13%
Cc1ccc(C)c(N2CCN(C(=O)c3ccc(N4CCOCC4)c([N+](=O)[O-])c3)CC2)c1	3%	-17%	-7	?	16	-8%
CCOC(=O)C1CCN(S(=O)(=O)c2ccc3c(c2)CCCN3C(C)=O)CC1	.	-19%	7	-8%	-4	3%
CC1Cc2cc(S(=O)(=O)N3CCN(C)CC3)ccc2N1C(=O)C1CC1 (stereo not drawn)	5.9µM*	-11%	14	?	9	13%
COc1ccc(-c2nc(CCNC(=O)c3ccco3)cs2)cc1OC	?	?	9	?	16	-5%
CCCN(CCC)C(=O)CC(c1ccccc1)c1ccco1 (stereo not drawn)	?	3%	-1	12µM*	2	-2%
O=C(Nc1c(Cl)cc(Cl)cc1C(=O)NCc1cccnc1)c1ccc(Cl)cc1Cl	18%	-7%	1	1.5µM*	24	0%
Cc1ccc(C)c(S(=O)(=O)N2CCN(C(=O)c3ccncc3)CC2)c1	-4%	.	.	?	.	.
CNC(=O)CSc1cn(CC(=O)N(C(C)C)C(C)C)c2ccccc12	10µM*	.	-2	1%	23	-4%
Cc1ccccc1C(=NC(=O)c1ccccc1)c1ccccc1	6.6µM*	-51%	-2	8.3µM*	23	0%
CCOC(=O)CNC(=O)Cn1cnc2c(cnn2-c2ccc(C)cc2)c1=O	?	4%	-2	7%	3	4%
O=C(c1ccncc1)N1CCCC(N2CCN(c3ccc(F)cc3)CC2)C1 (stereo not drawn)	30%	14%	27*	27%	39*	.
CC(=O)c1ccc(C(=O)N2CCCC(CO)(Cc3ccccc3C)C2)s1 (stereo not drawn)	?	-9%	-3	-11%	-7	-1%
COC(=O)c1ccccc1OCCCOc1ccc(C)cc1OC	78%	1%	16	85%	46	4%
CCOC(=O)c1ccc(N2C=C(C(=O)OC)C(c3cccc(O)c3)C(C(=O)OC)=C2)cc1	12%	7%	-3	3%[0.00184 µM]	3	-2%
S=C(c1ccc(N2CCCC2)c(Br)c1)N1CCCCC1	11%	4%	12*	?	17	0%
COc1ccc(OC)c(C2C=C(C34CC5CC(CC(C5)C3)C4)NC(=S)N2)c1 (stereo not drawn)	2.6µM*	18%	0	8.3µM*	-7	10%
CCCc1ccc2oc(C(=O)NCCN3CCCC(O)C3)c(C)c2c1 (stereo not drawn)	0%	20%	34*	?	77*	-5%
Cn1c(SCc2nc(-c3ccc(Cl)cc3)no2)nnc1-c1ccccc1	0%	-63%	-1	.	-7	2%
CN(CC(=O)Nc1ccccc1Br)C(=O)c1ccccc1Cc1ccccc1	-26%	.	.	?	.	.
COc1ccc(C(=O)Nc2cnn(Cc3c(F)cccc3Cl)c2)cc1OC	?	-12%	12*	?	20	1%
SMILES	Pf growth 96h	NS1 inh	CHX counter	Pf growth 48h	Shiga toxin inh	FBPA Giardia inh
CCOC(=O)c1[nH]c(C)c(C(=O)Nc2ccccc2F)c1C	?	-4%	25*	70%	60*	10%
Cc1ccc([N+](=O)[O-])cc1NC(=O)CCCOc1ccccc1	7%	3%	0	19%	-7	2%
CCOC(=O)C1CCCN(C(=O)c2cc(S(=O)(=O)N3CCCCC3)ccc2Cl)C1 (stereo not drawn)	10µM*	.	.	?	.	.
Cc1cccc(/C=C\c2ccccc2)n1	.	.	.	.	.	-14%
CCCCC(=O)Nc1ccc2c(c1)oc1ccccc12	278%	6%	25*	361%	73*	1%
Cc1[nH]c2ccc(F)cc2c(=O)c1SC(F)(F)C(F)C(F)(F)F (stereo not drawn)	19%	-3%	-2	.	-12	1%
Cc1cc(CNC(=O)c2cccnc2Cl)c2ccccc2n1	27%	.	-5	25%	31	-7%
CCCCNC(=O)CSc1nnc(-c2cccc(S(=O)(=O)N3CCOCC3)c2)o1	?	.	.	13µM*	.	.
CCC(=O)Nc1c(S(=O)(=O)c2ccc(C)cc2)c2nc3ccccc3nc2n1C(C)c1ccccc1 (stereo not drawn)	?	-31%	-8	?	-14	-1%
CCOC(=O)C1=C(N)Oc2cc(O)ccc2C1c1ccc([N+](=O)[O-])cc1 (stereo not drawn)	?	3%	-4	9.3µM*	-13	-19%
CC(C)OC(=O)c1c(NC(=O)C2CC=CCC2C(=O)O)sc2c1CCCCC2 (stereo not drawn)	9.3µM*	?	-2	-3%	14	13%
Cn1c(CCC(=O)OCC(=O)NCc2ccc3c(c2)OCO3)nc(=O)c2ccccc21	-16%	.	8	11%	-4	0%
CC(=O)c1ccc(OCc2cc(C(=O)NCCn3nc(C)cc3C)no2)cc1	?	9%	81*	?	63*	.
COc1ccc(NC(=O)CSc2nc(C(C)C)nc3c2c(=O)n(C)c(=O)n3C)c(OC)c1	6%	1%	-1	-2%	-1	.
CCN(CC)CCCN(C(=O)c1ccc(F)cc1)c1nc(-c2ccc(OC)cc2)cs1	0%	15%	-6	?	-2	?
COc1ccc(C(=O)O/N=C(\N)c2ccccc2)cc1OC	4%	-33%	44*	74%	91*	4%
c1ccc(SCc2nc(-c3ccncc3)no2)cc1	.	-6%[9.22 µM]	44*	-31%	84*	3%
O=C(CN1CCCC1)Nc1ccc(Br)cc1[N+](=O)[O-]	?	0%	27*	41%	.	1%
Cc1ccnc(NC(=S)NC(=O)c2cccs2)c1	?	-25%	78*	185%	160*	?
C/C(CCN1CCCc2nc(C)c(C)cc21)=N\O[C@@H](C)c1cn([C@@H]2COC[C@@H]2O)nn1	.	.	.	.	.	1%[12.9 µM]
COc1ccc(C(=O)c2ccc(N(C)C)cc2)c(OC)c1	.	-10%	14	9%	57	-3%
Cc1nc(NC(=O)CSc2nnnn2C)sc1C	62%	1%	40*	344%	71*	1%
